The whole screen tested about 39,000 compounds, of which about 3,300 (8.5%) were called active. This is one part of a sample in which actives are shown more often than they occur.

For the assay, the system named is HepG2. The assay is described as follows: cytotoxicity call (relative viability < 0.9). The conditions noted are these: 10 µM.
As for `CC(C)NC(=O)Nc1ccc2c(c1)CC(=O)N([C@H](C)CO)C[C@@H](C)[C@H](CN(C)S(=O)(=O)c1ccc(F)cc1)O2`, the cytotoxicity call was “inactive”. `C[C@H]1CN([C@@H](C)CO)C(=O)c2cccc(NS(C)(=O)=O)c2O[C@@H]1CN(C)C(=O)Nc1ccccc1`: the cytotoxicity call is “inactive”. Consider `C=CCC[C@@H](Cc1ccc(F)cc1)C(=O)OC[C@@H](Cc1c[nH]c2ccccc12)NC(=O)[C@@H](CC=C)CC(=O)N(CCO)Cc1ccccc1`, for which the cytotoxicity call is “active”.

Consider `C[C@@](N)(C(=O)O)c1ccc(-c2nn[nH]n2)cc1`, for which the cytotoxicity call was “inactive”.

Turning to `CN(C)S(=O)(=O)N1C[C@H]2C[C@H](C(=O)Nc3cccnc3)[C@@H](C1)O2`, the cytotoxicity call was “inactive”. For `C[C@H](CO)N1C[C@H](C)[C@H](CN(C)Cc2ccncc2)Oc2c(NS(=O)(=O)c3ccc(F)cc3)cccc2C1=O`, the cytotoxicity call was “inactive”. The entry for `OC[C@@H]1CCCCN1` is “inactive”; for `C[C@H](CO)N1C[C@H](C)[C@H](CN(C)Cc2ccccc2)Oc2ncc(-c3cccc(C(F)(F)F)c3)cc2C1=O` it is “inactive”; for `Cc1ccccc1S(=O)(=O)N1C[C@H](O)COC[C@@H]2O[C@@H](CC(=O)NCCc3ccccc3)CC[C@H]21` it is “inactive”. The entry for `C=C(C)C1CCC2(C(=O)O)CCC3(C)C(CCC4C5(C)CCC(O)C(C)(C)C5CCC43C)C12` (centres undefined) is “inactive”. For `C[C@H]1CN([C@@H](C)CO)C(=O)c2cccc(NC(=O)Nc3ccc4c(c3)OCO4)c2O[C@@H]1CN(C)Cc1ccc(C(=O)Nc2ccccc2N)cc1`, the cytotoxicity call is “inactive”. The entry for `C[C@@H]1CN([C@@H](C)CO)S(=O)(=O)c2ccc(-c3cncnc3)cc2O[C@@H]1CN(C)C(=O)Cc1ccncc1` is “inactive”; for `CCCNC(=O)N[C@H]1CC[C@H](CC(=O)N2CCN(C)CC2)O[C@H]1CO` it is “inactive”. Turning to `C[C@@H]1CN([C@@H](C)CO)C(=O)c2cc(NC(=O)CCN3CCOCC3)ccc2O[C@H]1CN(C)C(=O)Nc1ccc(F)cc1`, the cytotoxicity call was “inactive”. Take `CN(C)Cc1cn(CC[C@H]2CC[C@@H](NS(=O)(=O)c3ccccc3)[C@@H](CO)O2)nn1`: the cytotoxicity call is “inactive”.

In the case of `C[C@@H]1CCCCO[C@@H](CN(C)C(=O)Nc2ccc(F)cc2)[C@H](C)CN([C@H](C)CO)C(=O)c2cc(NS(=O)(=O)c3ccc(Cl)cc3)ccc2O1`, the cytotoxicity call was “active”. The entry for `C[C@@H]1CN([C@H](C)CO)C(=O)c2cc(NC(=O)Cc3cn(C)c4ccccc34)ccc2O[C@H]1CN(C)C(=O)Nc1ccc(C(F)(F)F)cc1` is “active”; for `COC(=O)[C@H](Cc1ccccc1)N1CC2=CC(=O)[C@H](C3CC3)[C@H]2[C@@H]1[C@@H](O)CCn1cc(-c2cccc(/C=C/C(=O)NO)c2)nn1` it is “inactive”.

`C[C@H]1CN([C@@H](C)CO)S(=O)(=O)c2ccc(C#CCN(C)C)cc2O[C@H]1CN(C)C(=O)c1ccccc1F`: the cytotoxicity call was “inactive”. The entry for `Nc1nc(=O)[nH]cc1NC(=O)c1ccccc1` is “inactive”. The entry for `C[C@H]1CN([C@@H](C)CO)C(=O)Cc2cc(NC(=O)CCC(F)(F)F)ccc2O[C@@H]1CN(C)Cc1ccc(-c2ccccc2)cc1` is “active”; for `C[C@H](CO)N1C[C@H](C)[C@@H](CN(C)Cc2ccc(Cl)c(Cl)c2)OCCCC[C@H](C)Oc2ccc(NC(=O)NC3CCCCC3)cc2C1=O` it is “active”; for `Cc1cc(C(=O)Nc2cccc3c2O[C@@H](CN(C)Cc2ccc(C(=O)O)cc2)[C@@H](C)CN([C@H](C)CO)C3=O)n(C)n1` it is “inactive”. The entry for `C[C@H]1CCCCO[C@H](CN(C)S(=O)(=O)c2cccs2)[C@@H](C)CN([C@@H](C)CO)C(=O)c2cc(NC(=O)Nc3ccccc3)ccc2O1` is “inactive”. For the molecule `C=CC[C@@H](CC(=O)N(CCO)Cc1ccccc1)C(=O)N[C@@H](COC(=O)[C@@H](CC=C)Cc1ccc(F)cc1)Cc1c[nH]c2ccccc12`, the cytotoxicity call was “inactive”. For the molecule `C[C@@H]1CCCCO[C@H](CN(C)S(=O)(=O)c2cn(C)cn2)[C@H](C)CN([C@@H](C)CO)C(=O)c2cc(NC(=O)CCCN(C)C)ccc2O1`, the cytotoxicity call is “inactive”.

As for `C[C@@H]1CCCCO[C@@H](CN(C)Cc2ccc(C(=O)O)cc2)[C@@H](C)CN([C@@H](C)CO)C(=O)c2cc(NC(=O)Nc3cccc4ccccc34)ccc2O1`, the cytotoxicity call is “inactive”.

As to `C[C@H]1CN([C@@H](C)CO)C(=O)c2cc(-c3ccncc3)cnc2O[C@@H]1CN(C)S(=O)(=O)c1ccc(F)cc1`, the cytotoxicity call is “inactive”.

As for `Cc1ccc(F)cc1NC(=O)CN`, the cytotoxicity call is “inactive”. For the molecule `CC(C)(C)OC(=O)CC[C@]12N=C(c3ccc(OCCCO)cc3)O[C@H]1c1ccccc1CN(Cc1ccccc1)C2=O`, the cytotoxicity call is “inactive”. The entry for `Cc1ccc(S(=O)(=O)N(C)C[C@@H]2OCCCC[C@@H](C)Oc3ccc(NC(=O)Nc4c(C)noc4C)cc3C(=O)N([C@@H](C)CO)C[C@@H]2C)cc1` is “inactive”; for `C[C@H](CO)N1C[C@H](C)[C@@H](CN(C)Cc2ccc(C(=O)Nc3ccccc3N)cc2)Oc2ccc(NC(=O)Cc3cn(C)c4ccccc34)cc2CC1=O` it is “inactive”; for `COc1ccc(C#Cc2ccc3c(c2)O[C@H](CN(C)C(=O)CN2CCOCC2)[C@@H](C)CN([C@H](C)CO)S3(=O)=O)cc1` it is “inactive”. The entry for `c1ccc(Nc2nc3c(ccc4ccccc43)s2)cc1` is “active”; for `COc1ccc(S(=O)(=O)N(C)C[C@@H]2OCCCC[C@@H](C)Oc3ccc(NS(=O)(=O)c4cn(C)cn4)cc3C(=O)N([C@H](C)CO)C[C@H]2C)cc1` it is “inactive”. Take `CN(C)CC(=O)N[C@H]1CC[C@H](CCNS(=O)(=O)c2ccccc2)O[C@H]1CO`: the cytotoxicity call was “inactive”. Consider `Cc1ccc(S(=O)(=O)N(C)C[C@@H]2Oc3ccc(NC(=O)CCCN(C)C)cc3CC(=O)N([C@H](C)CO)C[C@H]2C)cc1`, for which the cytotoxicity call is “inactive”. Regarding `C[C@@H]1CCCCO[C@H](CN(C)Cc2ccc3c(c2)OCO3)[C@H](C)CN([C@@H](C)CO)C(=O)c2cc(NC(=O)Nc3cccc4ccccc34)ccc2O1`, the cytotoxicity call was “active”. The entry for `C[C@H](CO)N1C[C@H](C)[C@H](CN(C)S(=O)(=O)c2ccc(Cl)cc2)OCCCC[C@H](C)Oc2ccc(NC(=O)C3CCCCC3)cc2C1=O` is “inactive”. The entry for `CN(C)CCCNC(=O)C[C@H]1CC[C@H]2[C@@H](COc3ccc(NC(=O)c4ccccc4F)cc3C(=O)N2C)O1` is “inactive”; for `COc1ccc(S(=O)(=O)Nc2ccc3c(c2)CC(=O)N([C@@H](C)CO)C[C@H](C)[C@@H](CN(C)Cc2ccc(Oc4ccccc4)cc2)O3)cc1` it is “active”. Regarding `CC1(C)SC2C(NC(=O)C(N)c3ccccc3)C(=O)N2C1C(=O)[O-].[Na+]` (centres undefined), the cytotoxicity call was “inactive”. `Cn1ccnc1CN1CC[C@]2(COCCN(S(C)(=O)=O)C2)C1`: the cytotoxicity call is “inactive”. Consider `C[C@@H]1CN([C@H](C)CO)C(=O)c2cc(NS(=O)(=O)c3ccccc3)ccc2O[C@@H](C)CCCCO[C@@H]1CN(C)Cc1ccc2c(c1)OCO2`, for which the cytotoxicity call was “active”. The entry for `C[C@H](CO)N1C[C@H](C)[C@H](CN(C)CC2CC2)OCCCC[C@H](C)Oc2ccc(NC(=O)Nc3ccc(C(F)(F)F)cc3)cc2C1=O` is “active”; for `C[C@H](O)[C@H](O)[C@@H](O)[C@@H](O)/C=N/NC(=O)c1ccccn1` it is “inactive”.

As to `COc1ccc(NC(=O)N(C)C[C@@H]2OCCCC[C@@H](C)Oc3ccc(NS(=O)(=O)c4ccccc4)cc3C(=O)N([C@H](C)CO)C[C@H]2C)cc1`, the cytotoxicity call is “inactive”. As for `C[C@@H]1CCCCO[C@H](CN(C)Cc2ccc(C(F)(F)F)cc2)[C@@H](C)CN([C@@H](C)CO)C(=O)c2cc(NC(=O)c3ccncc3)ccc2O1`, the cytotoxicity call was “inactive”. The entry for `C[C@@H]1CN([C@H](C)CO)C(=O)Cc2cc(NC(=O)C3CC3)ccc2O[C@@H]1CN(C)Cc1ccc(Oc2ccccc2)cc1` is “active”; for `O=C1CCC(=O)N1c1nccs1` it is “active”; for `O=C1CSC(/N=C/c2ccccc2O)=NN1` it is “active”. Regarding `C[C@H](CO)N1C[C@H](C)[C@H](CN(C)Cc2ccc3c(c2)OCO3)Oc2ccc(NS(=O)(=O)c3cn(C)cn3)cc2CC1=O`, the cytotoxicity call was “inactive”.

As for `Cc1ccc(S(=O)(=O)N2C[C@H](O)COC[C@@H]3O[C@@H](CC(=O)N[C@@H]4CCN(Cc5ccccc5)C4)CC[C@H]32)cc1`, the cytotoxicity call is “inactive”. For `Cc1cc(C(=O)Nc2cccc3c2O[C@H](CN(C)C(=O)Nc2ccc4c(c2)OCO4)[C@H](C)CN([C@@H](C)CO)C3=O)n(C)n1`, the cytotoxicity call is “inactive”. `Cc1noc(C)c1S(=O)(=O)N(C)C[C@H]1Oc2ccc(NS(=O)(=O)c3cn(C)cn3)cc2CC(=O)N([C@@H](C)CO)C[C@H]1C`: the cytotoxicity call is “inactive”.

For `C[C@@H]1CCCCO[C@H](CN(C)S(=O)(=O)c2cn(C)cn2)[C@@H](C)CN([C@@H](C)CO)C(=O)c2cc(NS(=O)(=O)c3cccs3)ccc2O1`, the cytotoxicity call is “inactive”.

As to `COc1cccc(C#Cc2ccc3c(c2)O[C@@H](CN(C)C(=O)CN2CCOCC2)[C@H](C)CN([C@H](C)CO)S3(=O)=O)c1`, the cytotoxicity call was “inactive”. As for `COc1ccc(S(=O)(=O)N[C@@H]2C=C[C@@H](CC(=O)N3CCC(Cc4ccccc4)CC3)O[C@H]2CO)cc1`, the cytotoxicity call was “inactive”.

`CC(=O)N[C@@H]1C[C@H](O)[C@@H](O)CCC(=O)N[C@H](c2ccccc2)COC1=O`: the cytotoxicity call is “inactive”. The entry for `COc1ccccc1NC(=O)N(C)C[C@@H]1Oc2ncc(Br)cc2C(=O)N([C@H](C)CO)C[C@H]1C` is “inactive”; for `C[C@@H]1CN([C@@H](C)CO)C(=O)Cc2cc(NC(=O)Nc3ccccc3)ccc2O[C@H]1CN(C)S(=O)(=O)c1cn(C)cn1` it is “inactive”. Consider `CC(C)NC(=O)N(C)C[C@H]1Oc2c(NC(=O)C3CCCCC3)cccc2C(=O)N([C@H](C)CO)C[C@@H]1C`, for which the cytotoxicity call is “inactive”.

Consider `OC[C@@H]1CC[C@@H]2O[C@H](CCc3ccc(C#Cc4ccccc4)cc3)[C@H](n3cc(-c4ccccc4)nn3)C[C@@H]2O1`, for which the cytotoxicity call was “inactive”. In the case of `C[C@@H]1CCCCO[C@H](CN(C)C(=O)Nc2cccc3ccccc23)[C@@H](C)CN([C@H](C)CO)C(=O)c2cc(NC(=O)CCC(F)(F)F)ccc2O1`, the cytotoxicity call was “inactive”.

Regarding `COCOC[C@H](C)N1C[C@@H](C)[C@H](CN(C)S(=O)(=O)c2ccc(F)cc2)OCCCC[C@H](C)Oc2ccc(NC(=O)Nc3ccccc3)cc2C1=O`, the cytotoxicity call was “inactive”.

The values are drawn from the antibiotic and cytotoxicity screens of Wong et al. (2023).
